aSyn UTR act = Activators via SNCA 5'UTR binding, MLPCN; alpha-synuclein 5'UTR reporter, activators screen; 300,000 compounds, 7.1% hits; activity score, % (tested at 7.5 µM), hits read low; in the data active = activity score below about -60%
* marks the source's active call; other numbers are inactive results. The list is a sample of the results.

SMILES | aSyn UTR act
c1ccc(-c2nc(N3CCOCC3)s[n+]2-c2ccccc2)cc1 | -75*
N#Cc1cc2c(nc1SCC(=O)Nc1cc(Cl)ccc1Cl)C1CCN2CC1 | -140*
CC(C)[C@]12O[C@H]1[C@@H]1O[C@]13[C@]1(O[C@H]1C[C@H]1C4=C(CC[C@@]13C)C(=O)OC4)[C@@H]2O | 124
Cc1ccc2cc(C=C(C#N)C#N)c(Cl)nc2c1 | -79*
C=CCN1C(=O)NC(=O)/C(=C/C=C/c2ccccc2)C1=O | -69*
O=C(c1ccc2c(c1)ncn2C1CCCCC1)N1CCC2(CC1)OCCO2 | -171*
Cc1nc2c(=O)n(C)c(=O)nc-2n(C)n1 | 115
Cc1cc(NC(=O)CCl)no1 | -99*
CCC(=NCCC1=CCCCC1)c1c(O)[nH]c(=O)[nH]c1=O | 48
O=C1NC(=O)C(CCc2ccncc2)(Cc2cccc(Cl)c2Cl)C(=O)N1c1ccc(Br)cc1 (configuration not stated) | 58
Nc1ccc2c(c1)oc1ccccc12 | -113*
CC1CCC(C(C)C)C(OC(=O)Cn2c(COc3ccccc3)[n+](C)c3ccccc32)C1 (configuration not stated) | 66
O=C(Nc1ccc(Cl)cc1)OC1CN2CCC1CC2 (configuration not stated) | -114*
C/C=C(\C)C(=O)N[C@@H](c1ccccc1)[C@@H](O)C(=O)O[C@H]1C[C@@]2(O)[C@@H](OC(=O)c3ccccc3)C3[C@](C)(C(=O)[C@H](OC(C)=O)C(=C1C)C2(C)C)[C@@H](O)C[C@H]1OC[C@@]31OC(C)=O (some centres not stated) | 104
Nc1ccccc1C(=O)OCC(=O)c1ccc2c(c1)OCCO2 | -64*
CN(C)C(Cc1ccccc1)C(=O)c1c[nH]c2ccccc12 (configuration not stated) | -64*
CN(C)C(Cc1ccc(Cl)cc1)C(=O)c1ccccc1 (configuration not stated) | -82*
CNC(=O)Oc1cccc(-c2cn3cc(Cl)ccc3n2)c1 | 61
CCC(=Nc1cc(OC)ccc1OC)c1c(O)[nH]c(=O)[nH]c1=O | 71
CCC1(OC(=O)CN)C(=O)OCc2c1cc1n(c2=O)Cc2cc3ccccc3nc2-1 (configuration not stated) | 103
CCCCCCCSc1cc(OC)c(CCN(C)C)cc1OC | 58
COc1ccc(-[n+]2c(-c3ccccc3)cc(-c3ccccc3)cc2-c2ccccc2)cc1 | 81
CCn1c(NN=O)nc2ccccc21 | 74
O=C1NC(=O)C(=Cc2cccc(OCCOc3ccccc3)c2)C(=O)N1 | -87*
CC(=O)O[C@H]1C(=O)[C@@]2(C)C([C@H](OC(=O)c3ccccc3)[C@]3(O)C[C@H](OC(=O)[C@H](O)[C@@H](NC(=O)Cc4ccccc4)c4ccccc4)C(C)=C1C3(C)C)[C@]1(OC(C)=O)CO[C@@H]1C[C@@H]2O (some centres not stated) | 93
SMILES | aSyn UTR act
[O-]c1ccccc1-[n+]1c(-c2ccccc2)cc(-c2ccccc2)cc1-c1ccccc1 | 61
CN(C)C(=O)Oc1ccc2c(=O)c(Oc3ccccc3Br)coc2c1 | -77*
CC/C(=N\N1CCCCC1)c1c(O)[nH]c(=O)[nH]c1=O | 59
CCOc1ccccc1-n1c(O)c(C=Nc2ccc(N(CC)CC)cc2)c(=O)[nH]c1=O | -66*
O=Cc1cn(Cc2cccc([N+](=O)[O-])c2)c2ccccc12 | 94
O=C(CSc1ccccc1)N1CCC2(CC1)OCCO2 | -92*
CN(C)c1ccc(C(=O)N/N=C/C23CC[C@@H](O)CC2(O)CC[C@@H]2[C@@H]3CCC3(C)C(C4=CC(=O)OC4)CCC23O)cc1 (some centres not stated) | 95
O=C(c1ccccc1)C(CN1CCCC1)c1ccccc1 (configuration not stated) | -77*
Cc1ccc(N2C(=O)NC(=O)C3(Cc4ccccc4N4CCN(c5ccccc5)CC43)C2=O)cc1 (configuration not stated) | -71*
COC1CC(OC2CCC3(C)C(CCC4C3CCC3(C)C(C5=CC(=O)OC5)C(OC(C)=O)CC43O)C2)OC(C)C1OC1OC(COC2OC(CO)C(O)C(O)C2O)C(O)C(O)C1O (configuration not stated) | 115
CC(Cc1ccccc1)/[N+]([O-])=C\c1ccc(C(F)(F)F)cc1 (configuration not stated) | -119*
CN(C)c1ccc(/C=C/[N+](=O)[O-])cc1 | -74*
CN1CCN(c2ccc3c(c2)S(=O)(=O)c2ccccc2C3=O)CC1 | -112*
CC12CC[C@H]3[C@@H](CCC4(O)C[C@H](O)CCC34/C=N/NC(=O)c3ccccc3O)C1(O)CCC2C1=CC(=O)OC1 (some centres not stated) | 77
C[C@H]1CCC/C=C/C2C[C@H](O)CC2[C@H](O)/C=C/C(=O)O1 (some centres not stated) | 100
O=C(Nc1ccccc1)c1cccn(Cc2ccccc2)c1=O | -96*
O=C1NC(=O)N(c2ccccc2)C(=O)/C1=C/C=C/c1ccco1 | -136*
Cc1ccc(-c2nc3ccc(Cl)cc3n2OC(=O)N(C)C)cc1 | -129*
CN(C)C(=O)On1c(-c2ccccc2)nc2ccc(Cl)cc21 | -71*
c1ccc2sc(NC3=NCCN3)nc2c1 | -103*
C[N+]1=C(/C=C/Nc2ccccc2)C(C)(C)c2ccccc21 | -93*
COc1cc2c(cc1OC)-c1c(OC)c(OC)c(OC)c3ccnc(c13)C2=O | 104
CC(C)(C)c1ccc(C(=O)C2CCCN(Cc3ccon3)C2)cc1 (configuration not stated) | -124*
CCc1ccc(NC(=O)CCNC(=O)N2C[C@H]3C[C@@H](C2)c2cccc(=O)n2C3)cc1 | -70*
Cc1cccc(Cn2cc(C=O)c3ccccc32)c1 | 68
SMILES | aSyn UTR act
Cc1ccc(N2C(=O)NC(=O)/C(=C\C=C\c3ccco3)C2=O)cc1 | -92*
COc1ccc(-c2cc(=Nc3cccc(C(=O)O)c3)c3cc(C)ccc3o2)cc1 | -81*
CC(C)[C@H]1C(=O)O[C@H](C(C)C)C(=O)N(C)[C@@H](C(C)C)C(=O)O[C@H](C(C)C)C(=O)N(C)[C@@H](C(C)C)C(=O)O[C@H](C(C)C)C(=O)N1C | 86
CN(C)c1ccc(/C=C/C=C/c2sc3ccccc3[n+]2C)cc1 | 60
O=c1[nH]c(=S)n(C2CC2)c(O)c1C=Nc1ccc2c(c1)OCO2 | -141*
CCc1ccc(N2C(=O)NC(=O)/C(=C/c3cccn3CCOc3ccc(C(C)CC)cc3)C2=O)cc1 (configuration not stated) | -82*
CC1(C)CN=C(Nc2nc3ccccc3s2)S1 | -118*
CC1CCC/C=C/C2CC(O)CC2C(O)/C=C/C(=O)O1 (configuration not stated) | 133
O=C1NC(=O)N(Cc2ccco2)C(=O)/C1=C/C=C/c1ccco1 | -288*
COC(=O)c1ccc(CC(C(=O)c2ccccc2)N(C)C)cc1 (configuration not stated) | -154*
CN1CCc2nc(SCC(=O)OC(C)(C)C)c(C#N)cc2C1 | -281*
O=C(Nc1ccc2c(c1)OCO2)c1cn(Cc2ccc(F)cc2)nn1 | -76*
C=C(C=O)C[C@@H]1C[C@H](O)C2OC3C[C@]4(C)OC5/C=C\CC6OC7C(CC=CCC6OC5CCCC4OC3CC2O1)OC1CC2OC3CC(=O)OC3C[C@@H](C)C[C@@]2(C)OC1C[C@@H]7C (some centres not stated) | 113
CCN(CC)c1ccc(/C=C2\C(=O)NC(=S)N(C)C2=O)o1 | -115*
CN1C(=O)N(C)C(=O)C2(Cc3cc([N+](=O)[O-])ccc3N(C)C2c2ccccc2)C1=O (configuration not stated) | -62*
N=C1c2ccccc2CN1NC(=O)c1ccc(F)cc1 | -62*
